Measurements taken from PubChem BioAssay (NCATS).
Inconclusive results are not listed. Active and inactive are the calls of the source. Calls come from the whole dose curve; as a rule, active = well fitted curve in the direction sought with a large enough effect; inconclusive = small, poorly fitted or top-dose-only effect, or another doubt; inactive = no such curve, though single readings can be large; an effect the other way counts as inactive or inconclusive.

Assays:
[1] = Quantitative High-Throughput drug screen in 47 multiple myeloma cell lines against the NCATS MIPE library collection: Delta47_JCRB cell viability assay (AID 1918925; note: nearly all actives have a fitted effect of over 45% in size; note: potency is the fitted concentration of half-maximal effect)
Procedure, shortened: (§1)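 Approved and investigational drugs from MIPE 4.0 were added by pin tool to 500 cells per well. After 48 hours at 37C, ATP-based CellTiter-Glo luminescence indicated remaining viability.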

[2] = Quantitative High-Throughput drug screen in 47 multiple myeloma cell lines against the NCATS MIPE library collection: EJM_DSMZ cell viability assay (AID 1918926; note: nearly all actives have a fitted effect of over 30% in size; note: potency is the fitted concentration of half-maximal effect)
Procedure, shortened: as §1

[3] = Quantitative High-Throughput drug screen in 47 multiple myeloma cell lines against the NCATS MIPE library collection: ARP1_JJKsccF8 cell viability assay (AID 1918928; note: nearly all actives have a fitted effect of over 40% in size; note: potency is the fitted concentration of half-maximal effect)
Procedure, shortened: (§2)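 500 cells/well; MIPE 4.0 library pinned in; 48 h, 37 °C, 5% CO2; CellTiter-Glo ATP luminescence. Controls: DMSO = 100% viability, medium only = 0%.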

[4] = Quantitative High-Throughput drug screen in 47 multiple myeloma cell lines against the NCATS MIPE library collection: ARD_JJKsccE7 cell viability assay (AID 1918929; note: potency is the fitted concentration of half-maximal effect)
Procedure, shortened: as §1

[5] = Quantitative High-Throughput drug screen in 47 multiple myeloma cell lines against the NCATS MIPE library collection: Karpas620_DSMZ cell viability assay (AID 1918959); note: nearly all actives have a fitted effect of over 30% in size; note: potency is the fitted concentration of half-maximal effect
Procedure, shortened: (§3)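 Steps: seed 500 cells per well; pin-transfer MIPE 4.0 library; incubate 48 h at 37C, 5% CO2, humidified; add CellTiter-Glo, 5 min room temperature; read luminescence.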

[6] = Quantitative High-Throughput drug screen in 47 multiple myeloma cell lines against the NCATS MIPE library collection: KMM1_JCRB cell viability assay (AID 1918960); note: nearly all actives have a fitted effect of over 30% in size; note: potency is the fitted concentration of half-maximal effect
Procedure, shortened: as §2

[7] = Quantitative High-Throughput drug screen in 47 multiple myeloma cell lines against the NCATS MIPE library collection: Karpas417_ECACC cell viability assay (AID 1918961); conditions: Karpas417 myeloma viability, CellTiter-Glo ATP luminescence, 48 h; viability (% of DMSO): at 45.8 µM (top of the series); note: potency is the fitted concentration of half-maximal effect
Procedure, shortened: (§4)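 CellTiter-Glo luminescence (ATP) after 48 h compound exposure, 37C/5% CO2; 500 cells/well; MIPE 4.0 approved/investigational drugs pinned in; DMSO = 100%, media only = 0% viability.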

[8] = Quantitative High-Throughput drug screen in 47 multiple myeloma cell lines against the NCATS MIPE library collection: JIM3_ECACC cell viability assay (AID 1918963; note: nearly all actives have a fitted effect of over 35% in size; note: potency is the fitted concentration of half-maximal effect)
Procedure, shortened: as §3

[9] = Quantitative High-Throughput drug screen in 47 multiple myeloma cell lines against the NCATS MIPE library collection: INA6_PLB cell viability assay (AID 1918965; note: nearly all actives have a fitted effect of over 55% in size; note: potency is the fitted concentration of half-maximal effect)
Procedure, shortened: as §4

[10] = Quantitative High-Throughput drug screen in 47 multiple myeloma cell lines against the NCATS MIPE library collection: H1112_PLB cell viability assay (AID 1918967; note: nearly all actives have a fitted effect of over 30% in size; note: potency is the fitted concentration of half-maximal effect)
Procedure, shortened: as §1

[11] = Quantitative High-Throughput drug screen in 47 multiple myeloma cell lines against the NCATS MIPE library collection: KMS27_JCRB cell viability assay (AID 1918970); note: nearly all actives have a fitted effect of over 30% in size; note: potency is the fitted concentration of half-maximal effect
Procedure, shortened: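 ATP-based viability (CellTiter-Glo luminescence) is measured in cells treated 48 h with approved and investigational drugs at 37 °C. Controls are DMSO-only wells for full viability and media-only wells for none.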

[12] = Quantitative High-Throughput drug screen in 47 multiple myeloma cell lines against the NCATS MIPE library collection: KMS12PE_JCRB cell viability assay (AID 1918972); note: nearly all actives have a fitted effect of over 30% in size; note: potency is the fitted concentration of half-maximal effect
Procedure, shortened: as §4

[13] = Quantitative High-Throughput drug screen in 47 multiple myeloma cell lines against the NCATS MIPE library collection: JJN3_DSMZ cell viability assay (AID 1918966; note: nearly all actives have a fitted effect of over 50% in size; note: potency is the fitted concentration of half-maximal effect)
Procedure, shortened: as §1

[14] = Quantitative High-Throughput drug screen in 47 multiple myeloma cell lines against the NCATS MIPE library collection: KMS12BM_JCRB cell viability assay (AID 1918971); note: nearly all actives have a fitted effect of over 35% in size; note: potency is the fitted concentration of half-maximal effect
Procedure, shortened: as §3

[15] = Quantitative High-Throughput drug screen in 47 multiple myeloma cell lines against the NCATS MIPE library collection: Karpas25_ECACC cell viability assay (AID 1918968; note: nearly all actives have a fitted effect of over 35% in size; note: potency is the fitted concentration of half-maximal effect)
Procedure, shortened: as §1

[16] = Quantitative High-Throughput drug screen in 47 multiple myeloma cell lines against the NCATS MIPE library collection: KHM11_PLB cell viability assay (AID 1918962); note: nearly all actives have a fitted effect of over 35% in size
Procedure, shortened: as §3

[17] = Quantitative High-Throughput drug screen in 47 multiple myeloma cell lines against the NCATS MIPE library collection: AMO1_DSMZ cell viability assay (AID 1918927)
Procedure, shortened: as §1

[18] = Quantitative High-Throughput drug screen in 47 multiple myeloma cell lines against the NCATS MIPE library collection: JIM1_ECACC cell viability assay (AID 1918964; note: potency is the fitted concentration of half-maximal effect)
Procedure, shortened: as §1

Measured: Potency

CCc1cccc2c3c([nH]c12)C(CC)(CC(=O)O)OCC3 (centres undefined)
not listed: [13] | [14] | [15] | [16] | [17] | [18]
inactive: all other assays above

Cn1c(=O)c2c(ncn2C)n(C)c1=O
not listed: [1] | [7] | [11] | [15] | [16] | [17] | [18]
inactive: all other assays above

Cc1cnc(C(=O)NCCc2ccc(S(=O)(=O)NC(=O)NC3CCCCC3)cc2)cn1
inactive: [4] | [5] | [7] | [11]
active: [3] 18.7 µM | [6] 18.7 µM | [8] 18.7 µM | [14] 18.7 µM | [12] 14.8 µM

COc1cc2nc(N3CCN(C(=O)C4COc5ccccc5O4)CC3)nc(N)c2cc1OC (centres undefined)
inactive: [2]
active: [6] 5.9 µM | [9] 20.9 µM | [10] 18.7 µM | [15] 20.9 µM | [14] 6.62 µM | [12] 5.9 µM

NS(=O)(=O)c1cc2c(cc1Cl)NCNS2(=O)=O
inactive: [1] | [3] | [4] | [5] | [6] | [9] | [11] | [12]
active: [7] 0.0066 µM | [13] 7.43 µM | [10] 9.35 µM

CC1(CN2CCC(n3c(=O)[nH]c4ccccc43)CC2)OCc2ccccc2-n2cccc21 (centres undefined)
inactive: [3] | [4] | [5] | [6] | [16] | [8] | [12]
active: [9] 14.8 µM | [10] 8.33 µM | [15] 13.2 µM | [14] 16.6 µM

O=c1[nH]cc(F)c(=O)[nH]1
inactive: [2] | [5] | [10]
active: [3] 1.87 µM | [6] 10.5 µM | [8] 20.9 µM | [9] 5.26 µM | [12] 4.69 µM

CC(COc1ccccc1)N(CCCl)Cc1ccccc1 (centres undefined)
active: [4] 16.6 µM
inactive: [1] | [3] | [6] | [8] | [9] | [13] | [15]

Clc1ccc(C(c2ccccc2Cl)C(Cl)Cl)cc1 (centres undefined)
active: [17] 1.87 µM | [8] 20.9 µM | [14] 18.7 µM
inactive: [5] | [10]

CN1C(C(=O)Nc2ccccn2)=C(O)c2ccccc2S1(=O)=O
inactive: [2] | [3] | [4] | [6] | [7] | [8] | [13] | [10] | [14] | [12]

NCCCCCC(=O)O
active: [13] 0.0187 µM
inactive: [2] | [4] | [5] | [6] | [8] | [18] | [10] | [15] | [14]

CN(C)CCC=C1c2ccccc2C=Cc2ccccc21
active: [17] 0.0235 µM | [13] 18.7 µM | [15] 1.66 µM | [14] 1.48 µM
inactive: [2] | [4] | [5] | [6] | [11] | [12]

COc1ccc2[nH]cc(CCNC(C)=O)c2c1
active: [18] 0.0074 µM
not listed: [1] | [3] | [8] | [9] | [13] | [16] | [17]
inactive: all other assays above

OCCN(CCO)c1nc(N2CCCCC2)c2nc(N(CCO)CCO)nc(N3CCCCC3)c2n1
active: [1] 23.5 µM | [17] 23.5 µM | [18] 23.5 µM | [13] 23.5 µM | [15] 26.4 µM | [11] 20.9 µM | [14] 26.4 µM | [12] 23.5 µM

N[C@@H](Cc1c[nH]c2ccc(O)cc12)C(=O)O
active: [6] 18.7 µM
inactive: [1] | [2] | [5] | [18] | [9] | [10] | [11] | [12]

COc1cc2nc(N3CCN(C(=O)c4ccco4)CC3)nc(N)c2cc1OC
active: [1] 10.5 µM | [17] 5.9 µM | [3] 26.4 µM | [4] 9.35 µM | [5] 5.26 µM | [6] 9.35 µM | [8] 9.35 µM | [9] 8.33 µM | [10] 16.6 µM | [15] 7.43 µM | [11] 9.35 µM | [12] 7.43 µM

NC(CO)C(=O)NNCc1ccc(O)c(O)c1O (centres undefined)
active: [3] 23.5 µM | [13] 11.8 µM | [14] 20.9 µM
not listed: [2] | [6] | [7] | [16] | [17] | [18]
inactive: all other assays above

CC(C)NCC(O)c1ccc(O)c(O)c1 (centres undefined)
inactive: [16] | [8] | [10]
active: [2] 14.8 µM | [4] 5.9 µM | [5] 14.8 µM | [6] 2.64 µM | [7] 1.48 µM | [18] 13.2 µM | [13] 20.9 µM | [15] 0.0418 µM | [11] 1.18 µM | [12] 5.26 µM

CN1CCN2c3ccccc3Cc3ccccc3C2C1 (centres undefined)
inactive: [5]
active: [8] 20.9 µM | [10] 23.5 µM | [15] 23.5 µM | [14] 20.9 µM | [12] 18.7 µM

CC[N+](CC)(CC)CCOc1cccc(OCC[N+](CC)(CC)CC)c1OCC[N+](CC)(CC)CC
inactive: [1] | [2] | [4] | [5] | [6] | [8] | [18] | [13] | [10] | [15]

Cc1ccccc1N1C(=O)c2cc(S(N)(=O)=O)c(Cl)cc2NC1C (centres undefined)
active: [13] 4.69 µM
not listed: [7] | [9] | [11] | [12] | [16] | [17] | [18]
inactive: all other assays above
